Test results published in PubChem BioAssay.
Activity calls are given as the source filed them. Unless noted, no stated cut-off is given here; in the data, active means inhibition above about 36%; inactive means the rest.

Assays:
[1] = tested on: transactivating tegument protein VP16 (Human herpesvirus 1); test: compounds suppressing VP16-driven luciferase signal – cell-based, luminescence, single concentration, counter-screen for SRC2 inhibitor project (AID 652007); conditions: cell-based VP16 transactivation luciferase reporter, at 8.9 µM, stronger effect = higher value
[2] = biological target: Nuclear receptor coactivator 2 (Homo sapiens) (UniProt Q15596); test: inhibition of GAL4-SRC2 driven luciferase expression – cell-based, luminescence, HEK293, triplicate, confirmation (AID 652008;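 active means mean inhibition above 46.5%, the solvent-only control mean plus 3 SD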;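 further: 0% = DMSO-treated cells and 100% = Gossypol at 36 µM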); conditions: HEK293 GAL4-SRC2 luciferase reporter, at 8.9 µM, stronger effect = higher value
Sequence of Nuclear receptor coactivator 2 (Homo sapiens) (Q15596 whole entry, looked up, the tested form may be a part): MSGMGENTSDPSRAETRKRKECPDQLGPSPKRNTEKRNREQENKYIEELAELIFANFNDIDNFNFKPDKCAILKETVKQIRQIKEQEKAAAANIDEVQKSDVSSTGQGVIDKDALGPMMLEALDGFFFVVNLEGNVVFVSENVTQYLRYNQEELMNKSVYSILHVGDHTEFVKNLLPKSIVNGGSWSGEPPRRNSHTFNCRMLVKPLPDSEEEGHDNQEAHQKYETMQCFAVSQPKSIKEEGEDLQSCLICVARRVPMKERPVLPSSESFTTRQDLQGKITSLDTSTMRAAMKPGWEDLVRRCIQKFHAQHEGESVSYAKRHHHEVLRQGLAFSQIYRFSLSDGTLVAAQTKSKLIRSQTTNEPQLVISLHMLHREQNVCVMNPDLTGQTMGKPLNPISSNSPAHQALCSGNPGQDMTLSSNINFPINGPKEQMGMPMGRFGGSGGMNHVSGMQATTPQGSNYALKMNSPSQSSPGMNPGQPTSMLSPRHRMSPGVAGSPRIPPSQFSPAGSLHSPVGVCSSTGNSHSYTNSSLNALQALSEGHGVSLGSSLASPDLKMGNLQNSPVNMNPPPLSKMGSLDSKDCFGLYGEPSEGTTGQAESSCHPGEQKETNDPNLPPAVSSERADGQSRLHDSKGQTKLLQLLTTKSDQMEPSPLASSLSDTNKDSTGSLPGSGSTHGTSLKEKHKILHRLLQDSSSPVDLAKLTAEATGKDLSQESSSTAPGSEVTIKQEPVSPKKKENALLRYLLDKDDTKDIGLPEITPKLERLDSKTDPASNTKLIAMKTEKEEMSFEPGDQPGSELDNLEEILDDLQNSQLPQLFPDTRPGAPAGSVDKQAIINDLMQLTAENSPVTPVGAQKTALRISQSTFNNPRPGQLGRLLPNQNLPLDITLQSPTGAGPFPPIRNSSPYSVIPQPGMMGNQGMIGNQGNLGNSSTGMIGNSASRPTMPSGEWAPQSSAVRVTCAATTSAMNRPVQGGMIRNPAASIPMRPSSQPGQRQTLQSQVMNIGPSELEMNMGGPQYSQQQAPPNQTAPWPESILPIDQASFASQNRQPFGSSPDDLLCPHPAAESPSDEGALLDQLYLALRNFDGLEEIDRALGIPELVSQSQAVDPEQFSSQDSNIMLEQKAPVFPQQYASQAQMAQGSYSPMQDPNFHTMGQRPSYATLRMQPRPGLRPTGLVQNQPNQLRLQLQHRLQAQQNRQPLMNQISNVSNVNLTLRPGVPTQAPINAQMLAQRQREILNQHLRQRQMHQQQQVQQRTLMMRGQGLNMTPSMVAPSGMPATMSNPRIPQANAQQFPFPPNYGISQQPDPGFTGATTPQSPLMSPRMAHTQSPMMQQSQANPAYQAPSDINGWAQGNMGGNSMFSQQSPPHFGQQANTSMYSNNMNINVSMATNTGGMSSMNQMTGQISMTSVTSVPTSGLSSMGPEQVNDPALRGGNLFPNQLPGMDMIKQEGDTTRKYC

SMILES	inhibition [1]	inhibition [2]
CC(C)(C)c1ccc(/C=C/C(=O)NCCCN2CCOCC2)cc1	-13.2% (inactive)	4.98% (inactive)
COC(=O)C1Cc2ccccc2CN1C(=O)CCl (stereo unspecified)	27.7% (inactive)	33.2% (inactive)
CC(=O)Nc1ccc(NC(=O)c2nc(S(=O)(=O)Cc3cccc(C)c3)ncc2Cl)cc1	21.6% (inactive)	50.8% (active)
CSc1nnc(NC(=O)c2nc(S(=O)(=O)Cc3ccc(C)cc3)ncc2Cl)s1	36.7% (active)	55.7% (active)
COc1ccc(S(=O)(=O)N2CCCC(C(=O)NCc3ccncc3)C2)cc1 (stereo unspecified)	-0.24% (inactive)	10.6% (inactive)
CCN1CCCc2cc(CN(CCN3CCOCC3)C(=S)Nc3ccccc3OC)ccc21	-14.1% (inactive)	-10.6% (inactive)
CCc1nnc(NC(=O)c2nc(S(=O)(=O)Cc3ccc(C)cc3)ncc2Cl)s1	48.1% (active)	58.3% (active)
COc1cccc(-c2ncn(CCc3ccccc3OC)c2CC(C)C)c1	-2.53% (inactive)	18.6% (inactive)
CSCC[C@H](NC(=O)c1cc([N+](=O)[O-])ccc1Cl)c1nc2ccccc2[nH]1	-0.37% (inactive)	19% (inactive)
COc1ccc(/C=C2\SC(=S)N(CCC(=O)NC3C=CS(=O)(=O)C3)C2=O)cc1 (stereo unspecified)	3.55% (inactive)	62.1% (active)
O=C(CCCN1C(=O)/C(=C/c2ccccc2Cl)SC1=S)NNC(=O)c1ccc(Cl)cc1	73.7% (active)	82% (active)
COc1ccc(C2CC(c3cccs3)=NN2C(=O)CCl)cc1OC (stereo unspecified)	42.5% (active)	6.43% (inactive)
CCCCOc1ccc(C2(C)NC(=O)NC2=O)cc1 (stereo unspecified)	-7.32% (inactive)	-2.28% (inactive)
O=C(c1ccccc1)N1CCN(c2ncnc3sc4c(c23)CCC4)CC1	19.7% (inactive)	37.1% (inactive)
Cc1nn(C)c(Cl)c1NC(=O)OCc1ccc(Cl)cc1Cl	10.8% (inactive)	16.2% (inactive)
COc1ccc(NC(=O)NCc2ccccc2F)cc1OC	-0.66% (inactive)	-17.2% (inactive)
COc1ccc(C(=O)c2[nH]c(N)c(C(=O)NCCc3c[nH]c4ccccc34)c2-c2ccc(OC)c(OC)c2)cc1	-9.46% (inactive)	-4.51% (inactive)
CCN(CC)S(=O)(=O)c1cccc(C(=O)N/N=C/c2cccc(O)c2O)c1	-46.8% (inactive)	-7.21% (inactive)
O=C(CN1CCN(S(=O)(=O)c2ccc(F)c(F)c2)CC1)Nc1ccccc1C(=O)NC1CC1	-15.4% (inactive)	-35.8% (inactive)
CC(C)CCn1cnc2c(sc3nc4c(cc32)CSC(C)(C)C4)c1=O	-42.3% (inactive)	-11.9% (inactive)
O=C(CCCN1C(=O)/C(=C/c2cccc(Br)c2)SC1=S)NCCCN1CCOCC1	32.1% (inactive)	10.6% (inactive)
Cc1onc(C(=O)N2CCC(Cc3ccccc3)CC2)c1[N+](=O)[O-]	-1.3% (inactive)	5.37% (inactive)
O=C1NC(c2ccccc2)Cc2ccncc21 (stereo unspecified)	-6.21% (inactive)	-28.4% (inactive)
COc1ccc(C(=O)OCC(=O)Nc2ccc3c(c2)OCCO3)c(OC)c1	6.79% (inactive)	-39% (inactive)
C/C(CC(=O)NC1C2CC3CC(C2)CC1C3)=N\NC(=O)Cc1cccs1 (stereo unspecified)	-16.1% (inactive)	-8.93% (inactive)

SMILES	inhibition [1]	inhibition [2]
O=C(N/N=C/c1coc2ccc(Cl)cc2c1=O)c1cc(O)cc(O)c1	23.4% (inactive)	18.5% (inactive)
CCc1ccc(/C=C2\SC(=S)N(CCC(=O)NC3=NCCS3)C2=O)cc1	-67.3% (inactive)	75% (active)
COC(=O)C1CN(Cc2ccccc2)CCS(=O)(=O)N1Cc1cn(Cc2ccc(Cl)cc2)nn1 (stereo unspecified)	-13.7% (inactive)	-3.09% (inactive)
Cc1cc(=O)oc2cc(OCC(=O)NC3CCCC3)ccc12	-12.6% (inactive)	-25.6% (inactive)
CCc1cc2c(Sc3nc4ccccc4s3)ncnc2s1	36.6% (active)	42.6% (inactive)
Cc1oc(-c2cccc3ccccc23)nc1CN1CCN(c2ncnc3ccccc23)CC1	-22.1% (inactive)	5.63% (inactive)
CCOc1ccc(N2CC(C(=O)Nc3ccc4c(c3)OCCO4)CC2=O)cc1 (stereo unspecified)	-5.36% (inactive)	-6.17% (inactive)
Cc1ccc(S(=O)(=O)/N=C(\N)c2ccc(F)cc2)cc1	5.17% (inactive)	-14.9% (inactive)
Cc1nc2cc(-c3ccc(Cl)cc3)nn2c(C)c1CCC(=O)NC(C)c1ccc2c(c1)OCCO2 (stereo unspecified)	-10.9% (inactive)	72.8% (active)
O=C(O)CCCc1nc(-c2ccc(Cl)cc2)no1	20.7% (inactive)	30% (inactive)
CN1CCN(c2nc3ccccc3nc2C(C#N)S(=O)(=O)c2ccccc2)CC1 (stereo unspecified)	10.5% (inactive)	20.1% (inactive)
N#CC1CCCc2c1[nH]c1ccc([N+](=O)[O-])cc21 (stereo unspecified)	-27% (inactive)	-16.7% (inactive)
O=C1C(N2CCOCC2)=C(n2nnc3ccccc32)C(=O)c2ccccc21	43.9% (active)	34.6% (inactive)
CS(=O)(=O)Nc1cccc(NC(=O)C2Cc3c(-c4cccc(F)c4)ccnc3O2)c1 (stereo unspecified)	21.8% (inactive)	36.3% (inactive)
Cc1c(CCC(=O)N[C@@H](C)C(=O)O)c(=O)oc2cc3oc4c(c3cc12)CCCC4	38.8% (active)	60.1% (active)
CCOC(=O)CSc1[nH]c2cc(OC)ccc2c1[N+](=O)[O-]	-31.1% (inactive)	3.3% (inactive)
CC(C)C(=O)Nc1ccc(C(=O)NCc2cccnc2)cc1	-2.6% (inactive)	33.3% (inactive)
CCS(=O)(=O)c1cc([N+](=O)[O-])c(Sc2ccccc2NC(C)=O)s1	-21% (inactive)	-26.1% (inactive)
COc1ccc2c(c1)CCCN2C(=O)C1CCCN(S(=O)(=O)c2ccc(C(C)(C)C)cc2)C1 (stereo unspecified)	-3.95% (inactive)	15.7% (inactive)
COc1cc(OC)nc(Nc2nc(C(N)Cc3ccc(F)cc3)cs2)n1 (stereo unspecified)	-4.22% (inactive)	-0.34% (inactive)
CCCCCc1ccc(-c2ccc(/C=C/C(=O)O)cc2)nc1	-23.1% (inactive)	60.2% (active)
Cc1cccc(N(Cc2cc(=O)[nH]c3ccccc23)C(=O)CCl)c1	42.4% (active)	83% (active)
COc1ccc(-c2ncncc2-c2csc(C)n2)c(O)c1	-10.8% (inactive)	-21.2% (inactive)
N#CC1C=Cc2c(ccc3ccccc23)N1C(=O)c1ccccc1 (stereo unspecified)	-39.9% (inactive)	56.4% (active)
O=C(O)C1(Nc2ccc(Br)cc2)CCCC1	-19.4% (inactive)	-11.7% (inactive)

SMILES	inhibition [1]	inhibition [2]
CCOC(=O)c1ccccc1NC(=O)Cn1c(-c2nonc2N)nc2ccccc21	-1.87% (inactive)	6.09% (inactive)
O=C(c1ccccc1F)N1CCN(S(=O)(=O)c2ccc3c(c2)OCCO3)CC1	3.25% (inactive)	22.9% (inactive)
COc1ccc(CCNC(=S)N2CCC(C(=O)c3ccc(F)cc3)CC2)cc1OC	11.5% (inactive)	20.5% (inactive)
CCOc1ccc(-c2cc(CCCC(=O)NCc3ccco3)no2)cc1	16.9% (inactive)	37.5% (inactive)
Cc1nc(NCc2ccco2)c2c(C)c(C)sc2n1	12% (inactive)	38% (inactive)
Cc1cc2c(cc1C)C(=O)NC(C)(C)C2	2.03% (inactive)	28.2% (inactive)
CCNC(=O)NC(=O)COC(=O)CCCSc1nc2ccccc2s1	5% (inactive)	24.9% (inactive)
Cc1cc(C(=O)CN2C(=O)c3ccccc3S2(=O)=O)c(C)n1-c1ccccc1	-10.4% (inactive)	55.4% (active)
COc1cccc(N2CCN(c3ncnc4c3[nH]c3ccccc34)CC2C)c1 (stereo unspecified)	63.8% (active)	12.8% (inactive)
Cn1nnnc1Sc1ncnc2scc(-c3cccc(F)c3)c12	7.55% (inactive)	38.1% (inactive)
COc1ccc(OCCNC(=O)c2ccc3nc(C)c(N(C)C(=O)CCc4ccccc4)n3c2)cc1	-12.5% (inactive)	2.8% (inactive)
COc1ccc(Cl)cc1C(=O)Nc1nc2ccccc2[nH]1	-42.5% (inactive)	10.7% (inactive)
COc1cc(N(C(C)=O)c2ccc(O)cc2)c2ncccc2c1	1.2% (inactive)	2.41% (inactive)
COc1cc(Nc2nc(-c3ccccc3)c3cc(C)ccc3n2)cc(OC)c1OC	6.86% (inactive)	10.7% (inactive)
O=C(Nc1cccc(-c2cccc(Cl)c2)c1)C1CCN(Cc2ccccn2)CC1	-2.92% (inactive)	17.7% (inactive)
COc1ccc(S(=O)(=O)N/N=C\c2ccc3c(c2)OCO3)c(OC)c1	10.4% (inactive)	34.9% (inactive)
COc1cc(F)ccc1-c1csc(C(O)c2ccc(F)c(F)c2)n1 (stereo unspecified)	-3.93% (inactive)	10.6% (inactive)
COc1ccc(C(=O)C(CN2CCCC2)c2ccccc2)cc1 (stereo unspecified)	0.75% (inactive)	40.2% (inactive)
O=C1N[C@@H](Cc2ccccc2)C(=O)N2[C@H]1CSCCS2(=O)=O	-5.16% (inactive)	-25.1% (inactive)
CCC1CSC(Nc2ccc(C(=O)/C=C/c3ccc(OC)c(OC)c3)cc2)=N1 (stereo unspecified)	12.8% (inactive)	39.9% (inactive)
CCOC(=O)C1CCN(S(=O)(=O)c2ccc(NC(=O)OC)cc2)CC1	-1.65% (inactive)	-1.21% (inactive)
O=C(O)CCC(=O)Nc1ccc(NC(=O)c2ccc(Cl)cc2Cl)c(Cl)c1	-5.8% (inactive)	-2.71% (inactive)
COc1ccc2nc(NC(=O)C3CCN(S(=O)(=O)c4cccc5nsnc45)CC3)sc2c1	39.9% (active)	52.5% (active)
